Experimental data from PubChem BioAssay (NCATS).
Unmarked numbers belong to inactive results. Records with an inconclusive call do not appear. A call without a number means that no potency is given here. Calls of active or inactive are those of the source. Calls follow the shape of the dose curve; as a rule, active = well fitted curve in the direction sought with a large enough effect; inconclusive = small, poorly fitted or top-dose-only effect, or another doubt; inactive = no such curve, though single readings can be large; an effect the other way counts as inactive or inconclusive.

Key:
[1] = target: Glutathione peroxidase 1 (Homo sapiens) (UniProt P07203); assay: Primary qHTS Assay for Inhibitors of Recombinant Selenoprotein Glutathione Peroxidase 1 (GPX1) (AID 1845191); also: nearly all actives have a fitted effect of over 65% in size
Sequence of Glutathione peroxidase 1 (Homo sapiens) (P07203 whole entry, looked up): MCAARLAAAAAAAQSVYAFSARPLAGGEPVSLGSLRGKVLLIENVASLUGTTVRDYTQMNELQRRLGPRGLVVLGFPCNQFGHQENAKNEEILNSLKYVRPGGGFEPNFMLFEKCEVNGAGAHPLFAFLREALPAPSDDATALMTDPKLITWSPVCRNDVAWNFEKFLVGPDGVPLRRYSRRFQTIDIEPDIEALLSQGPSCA
How it was run: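 NADPH consumption tracked by fluorescence at 340/450 nm between t=0 and t=15 min, room temperature. Final mix: 10 nM GPX1, 100 nM glutathione reductase, 1 mM GSH, 0.5 mM NADPH, 0.5 mM cumene hydroperoxide, 0.01% BSA; 30 min compound–enzyme preincubation.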

[2] = target: Phospholipid hydroperoxide glutathione peroxidase GPX4 (Homo sapiens) (UniProt P36969); assay: Primary qHTS Assay for Inhibitors of Recombinant Selenoprotein Glutathione Peroxidase 4 (GPX4) (AID 1845192); also: nearly all actives have a fitted effect of over 65% in size
Sequence of Phospholipid hydroperoxide glutathione peroxidase GPX4 (Homo sapiens) (P36969 whole entry, looked up): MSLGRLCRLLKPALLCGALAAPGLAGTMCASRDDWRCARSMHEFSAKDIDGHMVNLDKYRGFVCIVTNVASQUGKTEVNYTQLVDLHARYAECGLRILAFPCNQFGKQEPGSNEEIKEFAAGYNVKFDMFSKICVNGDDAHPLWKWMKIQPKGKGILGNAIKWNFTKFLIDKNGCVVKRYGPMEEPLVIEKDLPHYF
How it was run: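 NADPH consumption followed by fluorescence at 340/450 nm, t=0 and after 15 min at room temperature. Reaction started with cumene hydroperoxide (0.5 mM final) after 30 min compound–GPX4 preincubation; final 200 nM GPX4, 100 nM GR, 1 mM GSH, 0.5 mM NADPH.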

[3] = target: Luciferin 4-monooxygenase (Photinus pyralis) (UniProt P08659); assay: Primary firefly luciferase (FLuc) qHTS assay for identification of artifact compounds. (AID 1845220); also: nearly all actives have a fitted effect of over 60% in size
How it was run: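 FLuc 10 nM; luciferin 10 uM; ATP 10 uM; Tris-acetate pH 7.6, Mg-acetate 10 mM; 15 min RT preincubation; 5 min reaction; luminescence.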

[4] = Primary fluorescence-based thiol-reactive (MSTI) qHTS assay for identification of artifact compounds. (AID 1845221); also: nearly all actives have a fitted effect of over 65% in size; also: potency is read from the fitted curve at half-maximal effect;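 as to activity change, negative = thiol reactive: series mostly up to about 54 µM; thiol-reactive compounds lower the probe fluorescence signal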
How it was run: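 First, 4 uM MSTI in 2% DMSO/PBS pH 7.4 was dispensed; next, compounds were added; then plates sat 1 h at room temperature without light. Finally, emission at 598 nm was recorded.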

[5] = system: Nanoluciferase (engineered Oplophorus gracilirostris luciferase); assay: Primary Nanoluciferase (NLuc) qHTS assay for identification of artifact compounds. (AID 1845222); also: potency is read from the fitted curve at half-maximal effect;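 as to activity, negative = inhibition: NLuc secreted into diluted conditioned medium of S16 cells; series mostly up to about 54 µM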
How it was run: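 NLuc from S16 cell medium (1:55) plus test compounds, 15 min, room temperature. Luminescence after Nano-Glo (1:100) addition, 5 min.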

[6] = Primary redox qHTS assay for identification of artifact compounds. (AID 1845223); also: potency is read from the fitted curve at half-maximal effect
How it was run: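 Redox-cycling detection via DTT (250 uM final) oxidation coupled to Amplex Red (25 uM)/HRP (250 mU/mL) in HBSS. 15 min preincubation plus 30 min after DTT, room temperature. Ex/Em 525/598 nm; 4-parameter Hill fit against DMSO and 10 uM DA3003.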

SMILES | Potency [1] | Potency [2] | Potency [3] | Potency [4] | Potency [5] | Potency [6] | outcome [3] | activity change, negative = thiol reactive [4] | activity, negative = inhibition [5] | redox activity (% of DA3003) [6]
Cc1ccc(-c2c(C(=O)CCl)n(CCCO)c3ncnc(N)c23)cc1 | inactive | inactive | inactive | inactive | inactive | 15 µM (active) |  |  |  | 
CC1=CC2/C=C(\C)CCC(O)C(=O)C(O)CC(=O)C23C(=O)NC(CC(C)C)C3C1C (stereo not given) | inactive | inactive | inactive | inactive | inactive | inactive |  |  |  | 
C=C1C(=O)O[C@H]2C[C@@H](C)[C@@H]3CCC(=O)[C@@]3(C)C[C@H]12 | inactive | inactive | inactive | inactive | inactive | inactive |  |  |  | 
Cc1cccc(C#Cc2cc(F)cc(C#N)c2)n1 | inactive | inactive | inactive | inactive | inactive | inactive |  |  |  | 
Cc1ccnn1-c1ccc(C(=O)N2CCN(S(=O)(=O)c3ccc(Cl)c(C(F)(F)F)c3)CC2)cc1 | inactive | inactive | inactive | inactive | inactive | inactive |  |  |  | 
C=C1C(=O)OC2CC3(C)C(O)C(=O)C=C(C)C3CC12 (stereo not given) | inactive | inactive | inactive | 2.67 µM (active) | inactive | inactive |  |  |  | 
C/C=C(/C=C(C)/C=C/C=C/C=C(\C)C(=O)C12OC1C(O)(CCO)NC2=O)C(=O)OC (stereo not given) | inactive | inactive | inactive | inactive | inactive | inactive |  |  |  | 
Nc1cccc(CNC(=O)c2ccc(Oc3ccc(OCc4cccc(F)c4)cc3)nc2)c1 | inactive | inactive | inactive | inactive | inactive | inactive |  |  |  | 
CC1(C)CC[C@]23CO[C@@]4(CCC5[C@@]6(C)CC[C@H](O[C@@H]7OC[C@H](O[C@@H]8O[C@H](CO)[C@@H](O)[C@H](O)[C@H]8O[C@@H]8OC[C@@H](O)[C@H](O)[C@H]8O)[C@H](O)[C@H]7O)[C@@](C)(CO)C6CC[C@@]5(C)[C@]4(C)CC2=O)[C@@H]3C1 (stereo not given in full) | inactive | inactive |  |  |  |  | inactive [at 11.6 µM] | 249% [at 11.5 µM] | 3.95% [at 11.6 µM] | -0.913% [at 11.5 µM]
CN(C)CCn1cc(-c2ccc(F)cc2)c(-n2cccc2)n1 | inactive | inactive | inactive | inactive | inactive | inactive |  |  |  | 
C=C1C(=O)O[C@@H]2[C@H]1CC[C@H](C)C(CCC(=O)O)C2(C)O (stereo not given in full) | inactive | inactive | inactive | inactive | inactive | inactive |  |  |  | 
CC(C)NCCCn1c(Sc2cc3c(cc2I)OCO3)nc2c(N)ncnc21 | inactive | inactive | inactive | inactive | inactive | inactive |  |  |  | 
COc1ccc(S(=O)(=O)Nc2cc(Cl)cc(Cl)c2OC)cc1N1CCNCC1 | inactive | inactive | inactive | inactive | inactive | inactive |  |  |  | 
CC(C)(CNC(=O)c1cccc(-c2noc(C(F)(F)F)n2)c1)c1coc(-c2ccccc2)n1 | inactive | inactive | inactive | inactive | inactive | inactive |  |  |  | 
O=C(/C=C/c1ccccc1O)O[C@@H]1O[C@H](CO)[C@@H](O)[C@H](O)[C@H]1O | inactive | inactive | inactive | inactive | inactive | inactive |  |  |  | 
Cc1cc(N2CCN(C(=O)Oc3ccc(-c4ccccc4)cn3)CC2)c2ccccc2n1 | inactive | inactive | inactive | inactive | inactive | inactive |  |  |  | 
Cc1cc2ncc(C(=O)NCC(C)(C)NCC(=O)N3CCC[C@H]3C#N)cn2n1 | inactive | inactive | inactive | inactive | inactive | inactive |  |  |  | 
COc1cc(C(C)=O)c(OC)c2c1OC(C)(C)C=C2 | inactive | inactive | inactive | inactive | inactive | inactive |  |  |  | 
CCN1CCN(Cc2ccc(NC(=O)c3ccc(C)c(Oc4ccnc5[nH]ccc45)c3)cc2C(F)(F)F)CC1 | inactive | inactive | inactive | inactive | inactive | inactive |  |  |  | 
CC(C)c1ccccc1OC(=O)NCCc1ccc2ccccc2c1 | inactive | inactive | inactive | inactive | inactive | inactive |  |  |  | 
C=C1C(=O)O[C@@H]2[C@H]3C(C)=CC(=O)C3=C(C)[C@@H](OC(=O)/C(C)=C\C)[C@H](O)[C@@H]12 | inactive | inactive | inactive | inactive | 9.31 µM (active) | inactive |  |  |  | 
CC(C)c1ccc(NC(=O)c2cccs2)c(-c2nc3ccccc3[nH]c2=O)c1 | inactive | inactive | inactive | inactive | inactive | inactive |  |  |  | 
COc1ccccc1OCCNCC(O)CCOc1cccc2[nH]c3ccccc3c12 (stereo not given) | inactive | inactive | inactive | inactive | inactive | inactive |  |  |  | 
C=C[C@](C)(O)CC[C@H]1C(C)=CC(=O)[C@H]2C(C)(C)CCC[C@]12C | inactive | inactive | inactive | inactive | inactive | inactive |  |  |  | 
CC(C)CCCCC(=O)N[C@@H](CO)C(=O)N[C@@H](CC(C)C)C(=O)[C@@]1(CO)CO1 | inactive | inactive | inactive | inactive | inactive | inactive |  |  |  | 
